High-throughput results as filed in PubChem BioAssay.
The full list was thinned out, with hits kept by preference.
Dicer processing: inhibitors of human Dicer processing of pre-microRNA; Q9UPY3; cat-ELCCA pre-miR-21 Dicer processing, chemiluminescence; stronger effect = higher value; z-score at 25 µM; 47,000 tested, 6% active; AID 1347074; in the data active means z-score above about 3, passing the limit was not always enough;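 further: plate controls were vehicle for no effect and no enzyme for full effect; higher signal means more uncleaved substrate so more Dicer inhibition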
* = called active by the depositor.

SMILES	Dicer processing
CCSCCOC(=O)C1=C(C)NC2=C(C(=O)CC(c3ccccc3)C2)C1c1ccccc1F (centres undefined)	3.95*
CN(C)c1ccc(C2Nc3ccccc3NC3=C2C(=O)CC(c2cccs2)C3)cc1 (centres undefined)	-3.09
Cc1ccc([N+](=O)[O-])cc1S(=O)(=O)O/N=C(\N)CS(=O)(=O)c1ccccc1	-1.34
COc1nc2c(c(-c3cccs3)c1C#N)C(=O)c1ccccc1-2	0.63
Nc1ccccc1N1C(=O)c2cccc3cccc(c23)C1=O	-1.37
CCOC(=O)/C(C#N)=C/N1CCN(c2ccc([N+](=O)[O-])cn2)CC1	-2.3
CCCC(=O)N(c1ccc2oc(=O)sc2c1)S(=O)(=O)c1cc(OC)ccc1OC	2.63
CCOC(=O)c1cnc(NNC(C)=O)nc1C(F)(F)F	3.07*
CSc1ccc(C2C3=C(Nc4c2c(=O)[nH]c(=O)n4C)c2ccccc2C3=O)cc1 (centres undefined)	-1.06
Cc1ccc(C2Nn3c(C)nnc3SC2C(=O)Nc2ccc(Br)c(C)c2)cc1 (centres undefined)	-1.53
CCOC(=O)c1sc2sc(-c3ccn[nH]3)c(C)c2c1C	-0.4
Cc1ccsc1/C=C/c1nc(N)nc(-c2ccccc2O)n1	1.33
COc1ccc2c(oc(=O)c3ccccc32)c1C	2.13
CCCOc1cccc(-c2nnc(N)s2)c1	2.33
CCOC(=O)COc1nc(C)cc(C)c1C#N	-1.6
CC(C)c1cc(C(C)C)c([N+](=O)[O-])c(C(C)C)c1	-3.4
CNC(=S)N/N=C/c1ccccc1Cl	-0.61
COCCOC(=O)C1=C(C)NC2=C(C(=O)CC(C)(C)C2)C1c1coc2ccccc2c1=O (centres undefined)	-0.44
O=C1c2ccc([N+](=O)[O-])cc2C(=O)N1CNc1cc(C(F)(F)F)cc(C(F)(F)F)c1	1.92
Cc1ccc(S(=O)(=O)NC(=O)N2CCCCC2)cc1	0.16
COc1ccccc1NC(=S)N/N=C/c1ccco1	1.44
CCOc1ccc(C2C(C(=O)OC(C)C)=C(C)NC3=C2C(=O)CC(c2ccccc2)C3)cc1 (centres undefined)	2.31
CC(C)OC(=O)Cn1c(=O)oc2ccccc21	3.97*
Cc1[nH]n(-c2ccccc2)c(=O)c1N=Nc1ccc(N2CCCCC2)cc1	3.64*
Cc1c(S(=O)(=O)c2ccc(Cl)cc2)csc1S(=O)(=O)N1CCCC1	3*
SMILES	Dicer processing
COc1ccc(NC(=O)C(C)Oc2ccc(Oc3ccc(C(F)(F)F)cc3)cc2)cc1 (centres undefined)	0.25
CC(C)CCn1c(C2CC(=O)N(c3ccccc3)C2)nc2ccccc21 (centres undefined)	3.72*
Cc1cc(C2CCCCC2)ccc1O	5.63*
COC(=O)C1=C(C)N(c2cc(C)cc(C)c2)C(=O)C1	3.61*
CC(C)C(=O)N(c1cc2sc(=O)oc2c2ccccc12)S(=O)(=O)c1cccs1	-5.32
Cc1c(S(=O)(=O)N(C)c2ccccc2)sc2ccc(Cl)cc12	0.24
S=c1[nH]nc(NC2CCCCC2)s1	0.77
O=C(Nc1ccccn1)c1cccc(C(=O)Nc2ccccn2)n1	3.55*
Clc1ccc(-c2csc(Nc3ccccc3)n2)cc1	0.33
Fc1ccc(Cn2nnc3ccccc32)cc1	2.61
O=C(Oc1ccc2ccccc2c1C1SCCS1)c1cccs1	0.43
Cc1cc(OS(=O)(=O)CS(=O)(=O)Oc2ccc(Cl)c(C)c2)ccc1Cl	0.53
COc1cc(C2CC(=O)Nc3nc(N)[nH]c(=O)c32)ccc1OCc1ccc(C)cc1 (centres undefined)	0.98
CC(=O)Oc1cc(OC(C)=O)c2c(c1O)C(=O)c1ccccc1C2=O	1.52
Cc1n(CC(=O)c2ccc(C(C)(C)C)cc2)c2ccccc2[n+]1C	4.94*
O=C(Nc1ccccc1)Oc1cccc(F)c1OC(=O)Nc1ccccc1	3.43*
Cc1ccc(S(=O)(=O)Nc2ccccc2Sc2ncnc3c(C)csc23)cc1	-2.39
CCOC(=O)N1CCN(C(=O)CSc2ncccn2)CC1	0.08
COc1ncccc1C(=O)NC(CCSC)C(=O)O (centres undefined)	-1.37
CSc1ccc(C2Nc3ccccc3-c3cc(C)nn32)cc1 (centres undefined)	4.75*
CS/C(=N/S(=O)(=O)c1ccccc1)NNC(=O)c1ccc(Cl)cc1	1.45
CCCS(=O)(=O)c1c(S(=O)(=O)CCC)c2c(N)cccn2c1C(=O)c1ccc(C)cc1C	1.83
O=C1CC(c2ccccc2)CC2=C1C(c1cc3c(cc1Br)OCO3)Nc1ccccc1N2 (centres undefined)	3.31
CNc1nc(C(N)=O)nc(N2CCOCC2)n1	0.69
O=c1sc2ccccc2c(NCc2ccccc2)c1[N+](=O)[O-]	4.44*
SMILES	Dicer processing
Cc1c(Cl)cccc1N1C(=O)C2C(c3ccccc3)OC3(C(=O)c4ccccc4C3=O)C2C1=O (centres undefined)	0.46
Nc1cccc(-c2csc(N)n2)c1	-1.28
Cc1ccc(Nc2nc(C)cc(C)c2C#N)cc1	2.9
Cc1ccc(S(=O)(=O)CCSc2ncccn2)cc1	1.17
COc1cc(C2Nc3ccccc3NC3=C2C(=O)CC(c2ccc4c(c2)OCO4)C3)ccc1OC(C)=O (centres undefined)	1.36
CC(C)NC(=S)Nc1ccc(F)c(Cl)c1	12.9
O=C(Cn1c(=O)sc2ccccc21)Nc1nccs1	-1.15
COc1ccc(CNCC2(O)CCOC(C)(C)C2)cc1 (centres undefined)	3.64*
N/C(=N\OC(=O)Nc1csc(-c2cccc(Cl)c2Cl)n1)c1ccc(Cl)cc1	-0.27
COc1ccc(Nc2ccccc2C(C)C)c(C(=O)O)c1	0.4
c1ccc2c(c1)c1ccccc1n2CC1CS1 (centres undefined)	-0.11
COc1cccc(C2C(C(=O)OC(C)C)=C(C)NC3=C2C(=O)CC(c2cccs2)C3)c1OC (centres undefined)	2.73
COc1cc(C2SCc3cc(C)c(C)cc3CS2)ccc1O	1.11
Nc1ccc(-c2nc3ccccc3o2)cc1	1.62
C/C(=N\NC1=NCCN1)c1ccc(Br)cc1	-0.75
CN(C)c1ccc(-c2nc3ccccc3c(=O)[nH]2)c(Cl)c1	-0.76
COCCOC(=O)C1=C(C)NC2=C(C(=O)CCC2)C1c1coc2ccccc2c1=O (centres undefined)	4.77
Cc1ccc(C)c(NC(=O)/C=C/C(=O)O)c1	2.84
COC(=O)c1c(C)oc2ccc(OCc3ccc(C)cc3)cc12	0.27
O=c1[nH]cc(O)n1-c1cccc2ncccc12	2.71
Cc1c(C#N)c(Sc2cccc(C(F)(F)F)c2)nc2ccccc12	-1.13
COc1cccc(C2Nc3c(C)cccc3-c3cc(C)nn32)c1O (centres undefined)	4.94*
O=C(NC(=O)N1CCCCC1)c1csnn1	-0.86
COc1cccc(C=NCCCC2C=NNC2=O)c1O (centres undefined)	5.17*
CC(C)n1c(Sc2ncc([N+](=O)[O-])s2)nc2cc(Cl)ccc21	-0.09
SMILES	Dicer processing
C=CCN1C(=O)C2(/C(=C(/O)c3ccccc3)C(=O)C(=O)N2CCN2CCOCC2)c2ccccc21 (centres undefined)	1.5
CCc1ccc(O)c(C(=O)c2cnc3cc(-c4ccccc4)nn3c2)c1	-2.88
N#Cc1nc(COc2ccc(Br)cc2)oc1NCCc1ccccc1	2.78
N#CC(C(=O)c1cccc(C(F)(F)F)c1)=C1SCCCCS1	0.81
N#C/C(=C\c1cc(Br)cs1)c1nc2ccccc2s1	-0.22
CSc1sc(C(=O)O)c2c1C(=O)CC(C)(C)C2	0.03
Cc1cc2nc(-c3cc(N)ccc3Cl)oc2cc1C	-1.79
Cc1ccc2c(c1)N(C(=O)NC1CCCCC1)C(C)(C)CC2C (centres undefined)	3.16*
Cc1ccc(S(=O)(=O)Nc2ccc(Cl)c3cccnc23)cc1	3.24*
Cc1ccc(N2C(=O)c3oc4ccccc4c(=O)c3C2c2cccc(Br)c2)nc1 (centres undefined)	2.88
COC(=O)c1cc2c(N)c(C(=O)c3ccc(C)cc3)sc2nc1C(OC)OC	-0.12
CC(C)(C)C(=O)NC(=O)Nc1cc(C(F)(F)F)cc(C(F)(F)F)c1	1.81
COc1ccc(C2Nc3n[nH]c(C)c3C3=C2C(=O)CC(C)(C)C3)cc1 (centres undefined)	-0.56
Nc1ncnc2c1nc(N/N=C/c1cccnc1)n2[C@H]1O[C@@H](CO)[C@H](O)[C@@H]1O	1.23
CC(C)CNC(=O)Cn1nc(C(F)(F)F)c2c1CCCC2	1.12
